The whole screen tested about 190,000 compounds, of which about 1,300 (0.68%) were called active. Rule as the data show it: active = inhibition above about 50%; inactive = the rest. For the sample, actives were picked, then their nearest neighbours and some compounds at random.

Sequence of Mannose-6-phosphate isomerase (Homo sapiens) (P34949 whole entry, looked up): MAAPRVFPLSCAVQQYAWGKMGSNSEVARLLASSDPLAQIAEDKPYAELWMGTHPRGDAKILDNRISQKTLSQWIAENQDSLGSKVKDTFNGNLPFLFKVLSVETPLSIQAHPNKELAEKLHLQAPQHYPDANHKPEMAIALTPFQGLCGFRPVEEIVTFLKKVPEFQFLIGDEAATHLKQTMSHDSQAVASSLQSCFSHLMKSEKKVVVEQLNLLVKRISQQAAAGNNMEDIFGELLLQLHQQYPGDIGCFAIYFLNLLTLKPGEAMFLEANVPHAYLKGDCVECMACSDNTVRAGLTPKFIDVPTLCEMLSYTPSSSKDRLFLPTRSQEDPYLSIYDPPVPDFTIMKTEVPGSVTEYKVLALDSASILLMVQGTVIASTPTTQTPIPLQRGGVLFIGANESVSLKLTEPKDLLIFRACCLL

The experiment addresses Mannose-6-phosphate isomerase (Homo sapiens) (UniProt P34949). In words: human PMI inhibitors, high substrate, primary screen, biochemical, fluorescence intensity, high mannose 6-phosphate (AID 1220). As to conditions: recombinant PMI enzyme, coupled fluorescence intensity; at 20 µM; stronger effect = higher value.
As for `COc1ccccc1C(=O)Nc1ccccc1SC`, the inhibition is 10.6% (inactive). Take `COc1ccc(C(=O)NC(=S)NNC(=O)c2ccc(NC(=O)C(C)C)cc2)cc1`: the inhibition is -10.9% (inactive). Turning to `CC(=O)Nc1ccc(S(=O)(=O)N2CCN(C(=O)N3CCOCC3)CC2)cc1`, the inhibition was 1.8% (inactive).

Take `CCCSc1nc2c3c(sc2c(=O)[nH]1)CC(C)(CC)OC3` (stereo unspecified): the inhibition was 4.6% (inactive). For `Cc1nn(-c2ccccn2)c2c1C(c1ccccn1)C1=C(CCCC1=O)N2` (stereo unspecified) the value was 0.2% (inactive); for `Cc1ccc(S(=O)(=O)N2CCN(S(=O)(=O)N3CCCCC3)CC2)cc1`, 10.1% (inactive). For `CN(C)c1nc(-c2ccccc2)ncc1S(=O)(=O)c1ccccc1` the value was 14.6% (inactive). On to `CC(C)(C)c1ccc(O)c(N=Cc2cc(Br)ccc2O)c1`, for which the inhibition is 39.3% (inactive). For `Cc1nc2ccc(NC(=O)N3CCCCC3)cc2nc1C` the value was 21.5% (inactive); for `O=C1/C(=C\c2ccco2)SC(=S)N1c1ccccc1`, 51.3% (active). Regarding `C=CCOc1ccc(C=Nc2ccc(OC)cc2)c(O)c1`, the inhibition is 49% (inactive). For `CCOC(=O)c1c(C)c(C(=O)NCc2ccccn2)c(C)n1CC` the value was 12.2% (inactive). For `CC(=O)Nc1ccc(S(=O)(=O)N=S(C)(C)=O)cc1` the value was 15.7% (inactive); for `Nc1nc(NCc2ccco2)nn1-c1ccccc1`, 2% (inactive). Take `CN1CCN(c2nc(-c3ccc(Cl)s3)cs2)CC1`: the inhibition was -4.8% (inactive).

Take `Cc1cccnc1CCNC(=O)CCc1nnc(CCc2ccccc2)o1`: the inhibition is 17.7% (inactive). With `CCC(=O)Nc1nc2c(s1)COc1ccccc1-2` the figure was 6.3% (inactive); with `O=C(C/C=N/OCc1ccccc1F)c1cnc(-c2ccc(Cl)cc2)s1`, 1.3% (inactive).

Turning to `Cc1cc(C(F)(F)F)nn1C(=O)c1cccnc1Cl`, the inhibition is 6.5% (inactive). As for `C=CCN(CC=C)C(=S)Nc1ccc2nsnc2c1`, the inhibition was 55.3% (active).

Consider `C=CCOn1c(C)c(C(C)=O)c2c3nonc3ccc21`, for which the inhibition is 49.2% (inactive). Turning to `O=C(O)C/C=C(\NC(=O)OCc1ccccc1)C(=O)OCc1ccccc1`, the inhibition was -163% (inactive).

`Cc1ccc(Cl)cc1-c1ccc(C=Nc2ccc(N3CCOCC3)cc2)o1`: the inhibition is 52.4% (active). In the case of `CS(=O)(=O)N1CCN(c2ccccc2NC(=O)CSc2nnc(-c3ccco3)o2)CC1`, the inhibition was 0.5% (inactive). With `COc1ccc(-c2csc(Cc3nnc(N4CCOCC4)n3-c3ccccc3)n2)cc1OC` the figure was -41% (inactive); with `O=C(O)c1cccc(NS(=O)(=O)c2ccc(-c3ccc(S(=O)(=O)Nc4cccc(C(=O)O)c4)cc3)cc2)c1`, 53.1% (active); with `CCN(CC)c1ccc(NC(=O)c2ccccc2F)cc1S(=O)(=O)Nc1ccccc1OC`, -13.8% (inactive). As for `N#Cc1c2ccc(O)cc2n2ccccc12`, the inhibition is 62.6% (active). With `Cc1cccc(OCc2nnc(SCC(=O)Nc3ccc(C)c(C)c3)o2)c1` the figure was 17.5% (inactive); with `CC(C)Cn1c(N2CCN(CC(=O)Nc3ccc(Cl)cc3)CC2)nc2ccccc21`, 13.8% (inactive); with `O=C(C1CCCO1)N(c1ccc(F)cc1)C1C=CS(=O)(=O)C1` (stereo unspecified), 52.9% (active). For `O=C(O)CN1C(=O)/C(=C/c2ccsc2)SC1=S` the value was -5.3% (inactive); for `CC(=O)c1c(C)[nH]c(C(=O)NCCc2ccccc2)c1C`, 2.6% (inactive); for `OCc1nc2ccccc2n1CCCOc1ccccc1`, -6.4% (inactive). With `O=C(CN(C(=O)CNS(=O)(=O)c1ccccc1)c1ccc2c(c1)OCCO2)NCc1ccco1` the figure was -2.1% (inactive); with `O=C(CSc1nnc2ccccn12)Nc1ccc2c(c1)OCO2`, 13.7% (inactive); with `CC(OC(=O)c1cccnc1)C(=O)Nc1ccc2c(c1)OCO2` (stereo unspecified), 2.7% (inactive). Take `CN(C)c1cccc2c(/C=N/O)ccc(N(C)C)c12`: the inhibition is 51.7% (active).

For the compound `COc1cc(/C=N/S(=O)(=O)CCc2ccccc2)cc(OC)c1O`, the inhibition was 61.1% (active). With `O=C1/C(=C/c2ccco2)CCc2ccccc21` the figure was 56.9% (active); with `CCc1ccc(N=c2c([N+](=O)[O-])nn(-c3ccccc3)n2O)cc1`, 2.1% (inactive). On to `O=c1cc(CN2CCN(c3ccccn3)CC2)nc2sccn12`, for which the inhibition is 9.8% (inactive). With `O=C(Nc1cccn2ncnc12)C(F)(F)F` the figure was -1.2% (inactive).

Turning to `CC1CCN(c2ccccc2N)CC1`, the inhibition was 2% (inactive). For `COc1cc2c(cc1NC(=O)CSc1ccccn1)oc1ccccc12` the value was 4.8% (inactive); for `C=CCn1c(NC(=O)c2ccc(Br)o2)c(S(=O)(=O)c2ccccc2)c2nc3ccccc3nc21`, 50.8% (active); for `O=C(NCCCCCCNC(=O)C1CCCC1)C1CCCC1`, -0.9% (inactive). For `CCOC(=O)N1CCN(c2c(NCC3CCN(Cc4cccc(C)c4)CC3)c(=O)c2=O)CC1` the value was 8.2% (inactive); for `COc1ccccc1NC(=O)c1ccccc1S(=O)(=O)c1ccccc1[N+](=O)[O-]`, 12.3% (inactive).

Take `COc1cccc(C2CC(=O)NC3=C2C(=O)CCC3)c1` (stereo unspecified): the inhibition was -0.9% (inactive).

Regarding `COC(=O)c1cc(OC)c(OC)cc1NC(=S)Nc1cccc(C(C)=O)c1`, the inhibition was -8% (inactive).

`Cc1cccc(/C=N/NC(=O)C(C)Nc2cccc3ccccc23)n1` (stereo unspecified): the inhibition was -72.3% (inactive). With `O=C(O)CCNS(=O)(=O)c1ccccc1Br` the figure was -4% (inactive); with `CC(=O)OCCNc1cc(N2CCN(C)CC2)c2noc3c2c1C(=O)c1ccccc1-3`, 50.5% (active); with `CN(C)C(=S)SCC(=O)NCc1ccc(F)cc1`, 10.8% (inactive). With `O=S(=O)(Nc1cc(Sc2cccc3cccnc23)c(O)c2ccccc12)c1ccccc1` the figure was 63.7% (active); with `CCN1C(=O)c2cccc3c(S(=O)(=O)NCc4ccccn4)ccc1c23`, -3.8% (inactive). With `COc1ccc(-c2nn3c(-c4ccc(F)cc4)nnc3s2)cc1` the figure was -6.8% (inactive); with `Cc1cccc(Cn2ccc(NC(=O)c3cccnc3)n2)c1`, -9.3% (inactive).

Regarding `c1ccc(Nc2ccc3c4c(cccc24)CC3)cc1`, the inhibition was 17.7% (inactive).

For `CCOC(=O)C1=C(C)N(C)C(=O)NC1c1c(C)nn(-c2ccc(C)cc2)c1Cl` (stereo unspecified), the inhibition is -4% (inactive). As for `N#C/C(=C\c1cn(CCOc2ccccc2)c2ccccc12)C(=O)NCc1ccco1`, the inhibition was -1.2% (inactive).

Turning to `O=C(CCCn1c(=O)oc2ccccc21)NC1CCCCCC1`, the inhibition is -6.9% (inactive). For `Cc1cc(N2CCCC2=O)c(N)cc1N` the value was 4.5% (inactive).

Consider `O=[N+]([O-])c1ccccc1Nc1ccccc1`, for which the inhibition was -3.7% (inactive). With `CCCSc1cc(NCCOC(=O)CCC)c([N+](=O)[O-])c2nonc12` the figure was 50.7% (active); with `COc1ccc(CN(Cc2cc3cc(OC)c(OC)cc3[nH]c2=O)C(=O)NC2CCCCC2)cc1`, 0.5% (inactive); with `CCOc1ccc(Br)cc1S(=O)(=O)Nc1ccccc1N1CCOCC1`, -0.7% (inactive).

As for `O=C(NCCn1ccc2ccccc21)C1CCCCC1`, the inhibition was 1.5% (inactive). `N#C/C(=C\c1cc(Cl)cc(Cl)c1O)C(=O)NC1CCCCC1`: the inhibition was 66.7% (active). In the case of `CCC(=O)NC(c1ccc(C)cc1)c1cc([N+](=O)[O-])c2cccnc2c1O` (stereo unspecified), the inhibition was 54.5% (active). With `COc1ccc(C(=O)/C=C/c2ccccc2)c(O)c1` the figure was 5.8% (inactive); with `O=C(Nc1ccc2c(c1)OCCO2)c1cccc(S(=O)(=O)N2CCCCC2)c1`, 18.2% (inactive); with `Cc1ccc2c(c1)-c1ccccc1S(=O)(=O)N2`, -0.5% (inactive). In the case of `CN1CCc2c(C#N)c(N3CCCCC3)nc(NCc3ccccc3)c2C1`, the inhibition was 53% (active).

In the case of `Cc1ccc(N2C(N)=C(C#N)C(c3cccnc3)C3=C2CCCC3=O)cc1` (stereo unspecified), the inhibition is 47.7% (inactive). For `Cc1ccn2cc(C(=O)Nc3ccc4c(c3)OCCO4)nc2c1` the value was 8.6% (inactive); for `Oc1c(C(Nc2nccs2)c2ccc(C(F)(F)F)cc2)ccc2cccnc12` (stereo unspecified), 24.5% (inactive); for `N#CC1(c2nc3ccccc3[nH]2)CC1c1ccc2c(c1)OCO2` (stereo unspecified), 0.1% (inactive). As to `CN(C(=O)c1ccccc1)c1ccc(OCC(=O)NC2CCS(=O)(=O)C2)cc1` (stereo unspecified), the inhibition was 11.6% (inactive).

In the case of `Cc1ccc(NC(=S)Nc2cccc3cnccc23)cc1C`, the inhibition was -34.8% (inactive).

As for `O=C(c1cccc2cccc(O)c12)N1CCCCC1`, the inhibition was 63.7% (active). In the case of `Cc1ccc(N=Cc2cc(Cc3ccccc3Cl)cc([N+](=O)[O-])c2O)c(O)c1`, the inhibition was 56.5% (active). Take `COc1ccc(OC)c(N=C2C(=O)Nc3ccccc32)c1`: the inhibition was 5.1% (inactive). For `NC(=O)NC(=O)CC1S/C(=N/N=C/c2ccccc2)NC1=O` (stereo unspecified) the value was -2% (inactive); for `COc1cccc(CC2(CO)CCN(Cc3ccc4cccc(F)c4n3)CC2)c1`, 13.1% (inactive); for `COC(=O)c1cccc(NC(=O)c2cccs2)c1C`, 10.7% (inactive).

Consider `S=C(NCCc1ccccc1)Nc1cccc2cnccc12`, for which the inhibition is 57.3% (active). With `NC(=O)c1c(NC(=O)c2cc3ccccc3o2)sc2c1CCC2` the figure was 2.2% (inactive); with `Cc1ccc(S(=O)(=O)c2c(N)n(CCCO)c3nc4ccccc4nc23)cc1`, 8.6% (inactive); with `CCCCNC(=O)CSc1nc2ccccc2c(=O)n1C1CCCC1`, 0.1% (inactive).

As for `CCOC(=O)N1CCN(S(=O)(=O)c2cccc3cccnc23)CC1`, the inhibition is -12.8% (inactive). Consider `Cc1cc(C)n(-c2cc(C(=O)O)cc(C(=O)O)c2)n1`, for which the inhibition is -12.4% (inactive).

For `Nc1cc(Cl)ccc1Oc1ccccc1`, the inhibition is -2.5% (inactive). Consider `CC1=CC(=O)C=C(C)C1=NOc1ccccc1[N+](=O)[O-]`, for which the inhibition is 54.8% (active).

As for `N#Cc1cc([N+](=O)[O-])ccc1N1CCN(c2ccccc2O)CC1`, the inhibition is 10.8% (inactive).
